Sampled rows, rich in hits. Any-hit rate of the full collection: about 8.8%.
IL-1B inflam inh = inhibitors of inflammasome signaling (IL-1 beta secretion). 360,000 compounds, 4.7% hits. THP-1 LPS/ATP IL-1B secretion, AlphaLISA, 16 h; stronger effect = lower value. AID 743279. activity change, % at 57.5 µM; in the data active means activity change below about -50%; inconclusive means mostly about -30% to -49%
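Secreted IL-1B measured by AlphaLISA bead assay after 16 h compound exposure of THP-1 cells; compounds (final up to 57.5 uM) added 1 h before LPS (250 ng/mL) and ATP (1.25 mM) stimulation; lower signal means less secretion.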
HT1080NT lethal = kills 2HG-producing HT-1080-NT fibrosarcoma cells; HT-1080-NT fibrosarcoma viability, CellTiter-Glo ATP luminescence, 48 h; Potency, µM (titrated, usually from 46.1 µM), without a hit: at the highest dose activity, negative = less viability, most hits filed as cytotoxic; 360,000 compounds, 1.6% hits;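 further: NT is the 2HG producing partner of a matched IDH1 knockdown line; potency means the concentration at half of the fitted maximal effect; 0% = DMSO-treated cells and -100% = media-only wells without cells; nearly all actives have a fitted effect of over 55% in size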
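Viability of the 2HG-overproducing fibrosarcoma line after 48 hours of compound exposure at 37 degrees C was determined by luminescence with CellTiter-Glo, and concentration-effect curves were then fitted and categorized.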
KB-3-1 tox = KB-3-1 parental cell cytotoxicity; KB-3-1 viability, CellTiter-Glo ATP luminescence, 72 h; Potency, µM (highest dose often 46.1 µM), actives largely listed as cytotoxic; 400,000 compounds, 1.4% hits; AID 1347075; further: potency means the concentration at half of the fitted maximal effect; nearly all actives have a fitted effect of over 60% in size
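Luminescent ATP read-out (CellTiter-Glo) measures survival of drug-naive KB-3-1 cells after 72 h compound exposure at 37 °C. Titration series was screened from lowest to highest concentration, with DMSO vehicle plates as background controls.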
HT1080 IDH1KD tx = toxicity to HT-1080 IDH1 knockdown cells (counter line); AID 686971; HT-1080 IDH1 knockdown viability, ATP luminescence, 48 h; 360,000 compounds, 2% hits; Potency, µM (top dose mostly 46.1 µM), for inactives: at the top dose activity, negative = toxicity, actives largely listed as cytotoxic;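 further: potency means the concentration at half of the fitted maximal effect; 0% = DMSO wells and -100% = cell-free medium wells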
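Assay cells: HT-1080 with IDH1 knockdown, 750 per well, RPMI/5% FBS. Exposure: 48 h at 37 °C following 2 h pre-incubation. Read: CellTiter-Glo luminescence; fitted concentration-response, curve class assigned.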
KB-V1 MDR tox = KB-V1 MDR subline cytotoxicity; AID 1347076; 400,000 compounds, 3.4% hits; KB-V1 MDR cells viability, CellTiter-Glo, 72 h; Potency, µM (top dose mostly 46.1 µM), most hits filed as cytotoxic; further: potency means the concentration at half of the fitted maximal effect; nearly all actives have a fitted effect of over 60% in size
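KB-V1, DMEM (no phenol red) + 10% FBS; cpd pin-transferred, titration series; 72 h, 37 degrees C; CellTiter-Glo, luminescence. Data normalized, curve-fit.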
* hit, by the source's call; i = inactive; ? = inconclusive; · = not tested or not shown; [ ] = dose if it differs, or a comment. Unless noted, the call rests on the fitted dose curve; in most records, active means well fitted curve in the direction sought with a large enough effect; inconclusive means small, poorly fitted or top-dose-only effect, or another doubt; inactive means no such curve, though single readings can be large; an effect the other way counts as inactive or inconclusive. Unless noted, on the % scale 0 is the no-effect control and ±100 the full control effect.

SMILES | IL-1B inflam inh | HT1080NT lethal | KB-3-1 tox | HT1080 IDH1KD tx | KB-V1 MDR tox
O=C(CSc1nnc(CNc2ccccc2)o1)c1ccc2c(c1)OCCO2 | -68* | -23% | i | -4%[9.24 µM] | i
CCCn1nc(NC(=O)CC(C)C)c2cc3ccccc3nc21 | 19 | -7% | i | 10% | 5.2µM*
Cc1ccc(-n2c(-c3ccccc3)c[n+]3c2CCC3)cc1 | -73* | ? | 3.7µM* | 5.8µM* | ?
O=C(N/N=C/c1ccc2c(c1)OCO2)/C(=C/c1ccc2c(c1)OCO2)NC(=O)c1ccccc1 | ? | 2% | i | -5% | i
CC(=O)Nc1cccc(NC(=O)Cc2csc(COc3cccc(C)c3)n2)c1 | · | · | i | · | ?
Cc1ccc(S(=O)(=O)NCCC(=O)Nc2cccc(Cl)c2)cc1 | -16 | 8% | i | 6% | 16µM*
O=C(c1cc(C2CC2)nn1-c1ccccc1)N1CCN(c2ccccc2O)CC1 | ? | 12% | i | 19% | i
COc1ccc(S(=O)(=O)N2CCc3cc(OC)c(OC)cc3C2)cc1 | -21 | -3% | i | -5% | i
CCN(CC)C1CCN(C(=O)c2cc(COc3ccc(-n4cncn4)cc3)on2)C1 (stereo not given) | i | 0% | i | -2% | i
O=C(Nc1ccc([N+](=O)[O-])cc1)Nc1nc(-c2ccc(Cl)s2)cs1 | -99* | 6.5µM* | 2.9µM* | 7.3µM* | ?
C#CCN1CCc2onc(-c3ccc(Br)cc3)c2C1=O | -2 | -23% | ? | 0% | 18µM*
Cc1ccc(C)c(S(=O)(=O)NCc2ccc(C(=O)N3CCN(c4ccccc4)CC3)cc2)c1 | -63* | -2% | i | -5% | ?
CCC1=C(c2ccc(OC)cc2)CCC(C(=O)O)C1C (stereo not given) | 14 | -5% | i | -21% | i
COc1cc(C2C3=C(Nc4ncnn42)c2ccccc2CC3)cc(OC)c1OC (stereo not given) | 86 | 0.73µM* | 0.29µM* | 0.73µM* | 0.65µM*
Cc1ccc(NC(=O)c2cc(S(=O)(=O)N3CCCCC3)cs2)cc1 | -73* | ? | ? | -4%[9.24 µM] | 15µM*
Cc1ccc(-c2nnc(N3CCCCC3)c3ccccc23)cc1 | -56* | -1% | i | -9% | i
CCCNC(=O)c1cc(C2CCCCN2S(C)(=O)=O)on1 (stereo not given) | 4 | 5% | i | 16% | i
O=C(O)c1ccc2c(c1)C(=O)N(N1C(=O)c3ccccc3C1=O)C2=O | 28 | 11% | i | 25% | i
O=C(O)c1ccccc1C(=O)Nn1cnnc1 | -3 | 3% | ? | 12% | i
CCN1C(=NCc2cccc(Cl)c2)N[C@@H](c2cccc(F)c2)C(C(=O)OC)=C1C | -70* | -22% | i | -12% | i
O=C1CC(c2ccc(F)cc2)Cc2nc(N3CCN(c4ccccc4)CC3)ncc21 (stereo not given) | -2 | 9% | i | 8% | i
O=C(COc1cccnc1[N+](=O)[O-])N1N=C(c2ccc(Cl)cc2)CC1c1ccco1 (stereo not given) | -25 | ? | i | ? | i
CS(=O)(=O)c1ccc(C(=O)OCc2nnc(-c3ccc(Cl)cc3)o2)cc1[N+](=O)[O-] | -77* | ? | i | 18µM* | i
Cc1cccc(-c2cc3nc4c(c(NCc5ccco5)n3n2)CCCC4)c1 | -98* | ? | i | ? | ?
CCOc1cc(C(=O)CSc2nnc(CNc3ccc(Cl)cc3)o2)ccc1NC(=O)CC | -103* | -22% | ? | ? | 21µM*
SMILES | IL-1B inflam inh | HT1080NT lethal | KB-3-1 tox | HT1080 IDH1KD tx | KB-V1 MDR tox
FC(F)(F)c1cccc(N2CCN(c3nc4ccccc4n4cnnc34)CC2)c1 | · | · | i | · | i
CC(C)Nc1nc(NC2CCCC2)nc(N2CCOCC2)n1 | -99* | -1% | i | 0% | ?
CCOc1ccc(-c2cn3c(n2)sc2cc(C(=O)NC(C)C45CC6CC(CC(C6)C4)C5)ccc23)cc1 (stereo not given) | · | · | i | · | i
CC(=O)Nc1ccc(Cl)c(C(N)=O)c1 | 0 | 24% | i | -1% | i
CCc1ccc(C)[n+](CC(=O)c2cccs2)c1 | -58* | -5% | ? | -3% | i
Oc1ccc(-c2cnc3c(Nc4cccc(OC(F)(F)C(F)F)c4)nccn23)cc1 | 19 | ? | ? | ? | ?
N#Cc1c2ccc(O)cc2n2ccccc12 | -52* | -23% | i | -3% | i
CC(=O)Nc1cccc(Oc2ncnc3scc(-c4ccccc4)c23)c1 | -53* | -29% | i | -16% | ?
CS(=O)(=O)N(CC(=O)N1CCCCCC1)c1ccc(Br)cc1 | 0 | 12% | i | 8% | 15µM*
COCCNC(=O)c1cnn2c(C(F)(F)F)cc(-c3ccc4c(c3)OCO4)nc12 | 18 | -13% | i | 2% | 2.1µM*
C=CCOc1cccn2c(N(C=O)Cc3ccc(OC)cc3)c(CC)nc12 | 45 | 5% | i | -9% | ?
Cc1ccc(C)c(C(=O)OCC(=O)Nc2cccc(S(=O)(=O)N3CCCCC3)c2)c1 | 0 | ? | 15µM* | ? | ?
CCOC(=O)COc1ccc([N+](=O)[O-])cc1-c1ccnc2cc(-c3ccc(C)cc3)nn12 | · | · | i | · | i
CSCCC(C(=O)Nc1c(C)cccc1C)n1c(COc2ccc(C)cc2)nc2ccccc21 (stereo not given) | -58* | -29% | ? | ? | ?
CC(=O)Nc1ccnc(-c2cccnc2)n1 | 3 | 21% | i | -6% | i
COc1ccc(NC(=O)/C=C/c2c(Cl)nc3ccccn23)cc1 | ? | 18% | i | 13% | i
CN(C)CCNc1ncnc2c1ncn2[C@H]1CN(Cc2ccc(-c3ccccc3)cc2)C[C@@H](CO)O1 | -5 | 6.5µM* | ? | 21µM* | i
Cc1ccc(CN=C2Nc3ccccc3CS2)cc1 | ? | -5% | ? | -1% | 13µM*
Cc1ccc(Nc2cc(C(=O)NC3CCCC3)c3ccccc3n2)cc1C | · | · | i | · | i
C/C(=N\NC(=O)C1CC1)c1ccccc1O | 1 | 15% | i | 7% | ?
COc1cccc(NC(=S)N(CCCN2CCCC2)Cc2cccn2Cc2ccc(Cl)cc2)c1 | ? | 21µM* | ? | 18µM* | ?
CCN(CC)S(=O)(=O)c1ccc(C(=O)NNC(=O)c2cccs2)cc1 | 4 | 21% | ? | 15% | i
CC(=O)c1ccc(Nc2nc(C(N)C(C)C)cs2)cc1 (stereo not given) | ? | 1% | i | 0% | i
Cc1cc(Br)cn2c(Cc3ccsc3)c(-c3ccccc3)nc12 | 16 | -16% | i | -15% | i
